Consider eight compounds from PubChem BioAssay (Tox21).

Assay [1] in a line: Nuclear factor erythroid 2-related factor 2/antioxidant responsive element (Nrf2/ARE) small molecule agonists: qHTS cell viability counter screen in human keratinocytes (AID 1919968; active means well fitted curve in the direction sought with a large enough effect in the repeat runs; an effect the other way counts as inactive or inconclusive; further: nearly all actives have a fitted effect of over 55% in size; further: potency means the concentration at half of the fitted maximal effect). The essentials:
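Cells of the KeratinoSens line were plated at 1,500 per well and left for 5 h before compound transfer from DMSO stocks. After a 23 h incubation (37 C, 5% CO2), CellTiter-Fluor was added. Signal was taken as fluorescence intensity 1 h later.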

The nature of assay [2]: Nuclear factor erythroid 2-related factor 2/antioxidant responsive element (Nrf2/ARE) small molecule agonists: luciferase reporter gene qHTS assay in human keratinocytes (AID 1919969). Further: nearly all actives have a fitted effect of over 35% in size. Further: potency means the concentration at half of the fitted maximal effect. A general note: Reporter assays use an easily measured gene product as a stand-in for the process of interest.
Assay [3] addresses Gonadotropin-releasing hormone receptor (Homo sapiens) (UniProt P30968). Kind of assay: Human gonadotropin-releasing hormone receptor (GnRHR) small molecule agonists, calcium flux assay in GnRHR-HEK293 cells (AID 1920063). Further: nearly all actives have a fitted effect of over 35% in size. Put shortly: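 Compounds dissolved in DMSO are pin-transferred onto dye-loaded GnRHR-HEK293 cells, which were seeded 18 h before at 37 C/5% CO2. Calcium signal is read as fluorescence intensity at 1 s intervals for 3 min.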
(In general: A change in cytosolic calcium serves as a functional read-out for many receptors and channels.)

The target in assay [4] is KiSS-1 receptor (Homo sapiens) (UniProt Q969F8). Kind of assay: Human kisspeptin (KISS1R) small molecule agonists, calcium flux assay in KISS1R-HEK293 cells (AID 1920064; active means well fitted curve in the direction sought with a large enough effect in the repeat runs; an effect the other way counts as inactive or inconclusive). The essentials: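 Cell line: HEK293, stable human KISS1R. Dye loading 1 h at 37 C after 18 h culture. Read: kinetic fluorescence, 480/540 nm, 3 min at 1 s intervals.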
Sequence of KiSS-1 receptor (Homo sapiens) (Q969F8 whole entry, looked up): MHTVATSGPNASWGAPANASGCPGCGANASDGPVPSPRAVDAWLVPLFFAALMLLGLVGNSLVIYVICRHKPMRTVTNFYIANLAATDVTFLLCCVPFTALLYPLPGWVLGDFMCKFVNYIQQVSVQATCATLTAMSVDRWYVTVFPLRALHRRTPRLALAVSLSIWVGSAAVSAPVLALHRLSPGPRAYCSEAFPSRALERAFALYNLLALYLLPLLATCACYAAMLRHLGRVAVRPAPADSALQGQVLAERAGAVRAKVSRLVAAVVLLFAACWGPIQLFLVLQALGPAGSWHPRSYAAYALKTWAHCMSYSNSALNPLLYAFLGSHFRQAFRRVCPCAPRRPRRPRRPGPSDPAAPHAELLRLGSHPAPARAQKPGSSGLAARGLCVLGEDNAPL
Assay [5] is described as follows: G protein-coupled receptor (GPCR) small molecule agonists, calcium flux assay: HEK293 wild type cell line counter screen (AID 1920065). The essentials: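 Tox21 10K compounds, 15 concentrations each in triplicate, pin-transferred in DMSO onto dye-loaded cells; kinetic read at 480/540 nm for 3 min, 1 s intervals.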
The nature of assay [6]: p53 small molecule agonists, cell-based qHTS assay with human liver microsomes (AID 1963577).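 Further: p53 response element beta-lactamase reporter cells with liver microsomes plus NADPH.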 The essentials: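 With metabolic activation: human liver microsomes (0.5 mg/mL final) plus NADPH (0.5 mg/mL final) added alongside compounds to p53RE-bla cells; 16 h 37 C exposure; beta-lactamase read by LiveBLAzer fluorescence.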
In general terms: In qHTS, concentration-response curves come from the screen itself.

Assay [7] can be described thus: p53 small molecule agonists, cell-based qHTS assay with rat liver microsomes: qHTS cell viability counter screen (AID 1963580). Further: nearly all actives have a fitted effect of over 45% in size. The essentials:
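Counter screen for cytotoxicity under metabolic activation: rat liver microsomes and NADPH, 0.5 mg/mL final each, added with compounds to p53RE-bla HCT-116 cells; 16 h at 37 C, then ATP luminescence read.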

Assay [8] in a line: p53 small molecule agonists, cell-based qHTS assay: qHTS cell viability counter screen (AID 1963581). Further: nearly all actives have a fitted effect of over 45% in size. Put shortly:
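ATP content measured by luminescence in HCT-116 p53RE-bla cells treated 16 h at 37 C, same wells as the reporter screen.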

Assay [9] is described as follows: p53 small molecule agonists, cell-based qHTS assay (AID 1963582; active means well fitted activation curve with a large enough effect in the signal ratio in the repeat runs, not every such curve was filed as active; the % refers to the signal ratio). The essentials:
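16 h compound exposure (37 C) of p53 response element–bla cells, preceded by 5 h recovery at 37 C/5% CO2; read-out via LiveBLAzer B/G FRET substrate, 2 h RT, fluorescence intensity.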

Assay [10] addresses 5-hydroxytryptamine receptor 2A (Homo sapiens) (UniProt P28223). Kind of assay: 5-hydroxytryptamine receptor 2A (HTR2A) small molecule antagonists, cell-based qHTS assay (AID 1963586). Further: nearly all actives have a fitted effect of over 45% in size. The essentials: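 CHO cells stably expressing human HTR2A were plated for 18 h at 37 C, then loaded with calcium dye for 1 h. Compounds were preincubated 5 min at room temperature before DOI (4 nM solution) was added. Kinetic fluorescence was read for 3 min.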

Assay [11] concerns the target Muscarinic acetylcholine receptor M1 (Homo sapiens) (UniProt P11229). The experiment in a line: Cholinergic receptor muscarinic 1 (CHRM1) small molecule antagonists, cell-based qHTS assay (AID 1963588). Further: nearly all actives have a fitted effect of over 40% in size. Put shortly:
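Compounds were tested at 15 concentrations in three independent runs. Dye-loaded CHRM1-CHO cells were exposed 5 min at room temperature before stimulation by acetylcholine added at 50nM. Intracellular calcium was read kinetically on FDSS for 3 min.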

For assay [12] the target is unchanged. Kind of assay: Cholinergic receptor muscarinic 1 (CHRM1) small molecule agonists, cell-based qHTS assay (AID 1963589). Further: nearly all actives have a fitted effect of over 35% in size. Put shortly:
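Homogeneous fluorescence calcium flux, agonist mode. Human M1-expressing CHO cells; compound dosed at 15 concentrations, three independent runs; signal sampled every 1 sec.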

Assay [13] can be described thus: cAMP Responsive Elements (CRE) small molecule agonists, cell-based qHTS assay (AID 1963590). The essentials:
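HEK 293T cells stably bearing CRE-bla were plated at 2,000 cells per well and rested 18 h. Compounds, positive controls or DMSO were added for 3 h at 37 C. LiveBLAzer B/G substrate was then loaded for 2 h at room temperature.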

Assay [14] is described as follows: cAMP Responsive Elements (CRE) small molecule antagonists, cell-based qHTS assay (AID 1963591; active means well fitted inhibition curve with a large enough effect in the signal ratio in the repeat runs, not every such curve was filed as active; the % refers to the signal ratio). Put shortly: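 First, CRE-bla HEK293T cells settled 18 h at 37 C. Next, compound and 0.25 uM final NKH477 were applied for 3 h. Last, LiveBLAzer B/G substrate was loaded for 2 h at room temperature.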
Assay [15] deals with Beta-2 adrenergic receptor (Homo sapiens) (UniProt P07550). Kind of assay: Adrenergic beta2 receptor (ADRB2) small molecule antagonists, cell-based qHTS assay (AID 1963592). Further: series mostly up to about 92 µM; nearly all actives have a fitted effect of over 50% in size. The essentials: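 Assay format: CHO-ADRB2 cells, 18-20hr seeding at 37C/5% CO2, then compound plus 1nM isoproterenol agonist mix for 0.5hr RT. Homogeneous time-resolved fluorescence cAMP detection after 1hr, expressed as 665/615 nm ratio.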
Sequence of Beta-2 adrenergic receptor (Homo sapiens) (P07550 whole entry, looked up): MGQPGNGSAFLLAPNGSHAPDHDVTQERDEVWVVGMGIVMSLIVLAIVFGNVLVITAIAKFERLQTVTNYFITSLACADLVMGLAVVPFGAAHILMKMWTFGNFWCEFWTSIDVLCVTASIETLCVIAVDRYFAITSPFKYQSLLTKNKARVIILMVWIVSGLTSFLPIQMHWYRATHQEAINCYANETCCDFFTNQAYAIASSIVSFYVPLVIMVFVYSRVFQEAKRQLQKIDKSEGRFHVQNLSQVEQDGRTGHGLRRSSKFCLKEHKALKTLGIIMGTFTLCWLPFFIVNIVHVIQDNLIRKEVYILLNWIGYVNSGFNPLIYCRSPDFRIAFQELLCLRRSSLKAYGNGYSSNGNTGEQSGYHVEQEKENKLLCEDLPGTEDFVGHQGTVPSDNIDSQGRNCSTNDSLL

Assay [16] concerns the target D(2) dopamine receptor (Homo sapiens) (UniProt P14416). The experiment in a line: Dopamine D2 receptor (DRD2) small molecule agonists, cell-based qHTS assay (AID 1963594). Further: nearly all actives have a fitted effect of over 35% in size. The essentials: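 HEK293 cells stably expressing DRD2 were cultured 24 h at 37 C, then given Ro20-1724 (0.1 mM final) and compounds for 10 min at room temperature. NKH477 (200nM) was then added for 30 min. cAMP was read by HTRF.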

Assay [17] has the same target. The experiment in a line: Dopamine D2 receptor (DRD2) small molecule antagonists, cell-based qHTS assay (AID 1963595; active means well fitted inhibition curve with a large enough effect in the signal ratio in the repeat runs, with a control signal flat; the % refers to the signal ratio). Put shortly: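 HEK293 cells stably expressing DRD2 were preincubated with 0.1 mM Ro20-1724, then with compound for 10 min at room temperature. Cells were stimulated with 200 nM NKH477 plus 12 nM quinpirole for 30 min, and cAMP was read by HTRF.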

Assay [18] concerns the target 5-hydroxytryptamine receptor 2A (Homo sapiens) (UniProt P28223). Kind of assay: 5-hydroxytryptamine receptor 2A (HTR2A) small molecule agonists, cell-based qHTS assay (AID 1963587). Further: nearly all actives have a fitted effect of over 30% in size. The essentials:
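HTR2A-CHO cells, plated 18 h at 37 C/5% CO2, dye-loaded 1 h at 37 C; compounds in DMSO added by pin tool (agonist mode). Intracellular calcium flux read as kinetic fluorescence on FDSS over 2 min at 1 s intervals.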

Assay [19] can be described thus: p53 small molecule agonists, cell-based qHTS assay with human liver microsomes: qHTS cell viability counter screen (AID 1963579). Further: nearly all actives have a fitted effect of over 45% in size. Further: potency means the concentration at half of the fitted maximal effect. Put shortly:
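Metabolic activation used human liver microsomes and NADPH, both 0.5 mg/mL final, over 16 hours at 37 C on p53RE-bla cells (4,000/well). Cytotoxicity measured by CellTiter-Glo luminescence, 30 min at room temperature.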

Assay [20] in a line: p53 small molecule agonists, cell-based qHTS assay with rat liver microsomes (AID 1963578). The essentials:
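Metabolic activation by rat liver microsomes and NADPH, each 0.5 mg/mL final, added right after compounds to p53RE-bla reporter cells (4,000/well, plated 5 h earlier). 16 h at 37 C, then LiveBLAzer substrate for 2 h at room temperature in the dark; fluorescence read-out.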

Several values for one entry are separate records, joined by “and”; a condition that tells them apart may be missing. Equal entries are not always repeated. Inconclusive results are not listed. Where a structure was tested more than once in an assay, its records may differ in their call. Activity calls are given as the source filed them. Unless noted, the call rests on the fitted dose curve.

Sequence of Gonadotropin-releasing hormone receptor (Homo sapiens) (P30968 whole entry, looked up): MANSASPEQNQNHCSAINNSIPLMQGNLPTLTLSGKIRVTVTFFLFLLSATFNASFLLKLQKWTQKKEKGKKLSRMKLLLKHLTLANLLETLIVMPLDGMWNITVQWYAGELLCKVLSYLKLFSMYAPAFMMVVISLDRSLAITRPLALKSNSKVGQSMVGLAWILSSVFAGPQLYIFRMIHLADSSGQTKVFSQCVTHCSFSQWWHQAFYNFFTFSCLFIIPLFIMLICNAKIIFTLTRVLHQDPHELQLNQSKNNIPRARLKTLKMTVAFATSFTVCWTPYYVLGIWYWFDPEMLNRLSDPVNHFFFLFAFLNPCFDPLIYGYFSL
Sequence of Muscarinic acetylcholine receptor M1 (Homo sapiens) (P11229 whole entry, looked up): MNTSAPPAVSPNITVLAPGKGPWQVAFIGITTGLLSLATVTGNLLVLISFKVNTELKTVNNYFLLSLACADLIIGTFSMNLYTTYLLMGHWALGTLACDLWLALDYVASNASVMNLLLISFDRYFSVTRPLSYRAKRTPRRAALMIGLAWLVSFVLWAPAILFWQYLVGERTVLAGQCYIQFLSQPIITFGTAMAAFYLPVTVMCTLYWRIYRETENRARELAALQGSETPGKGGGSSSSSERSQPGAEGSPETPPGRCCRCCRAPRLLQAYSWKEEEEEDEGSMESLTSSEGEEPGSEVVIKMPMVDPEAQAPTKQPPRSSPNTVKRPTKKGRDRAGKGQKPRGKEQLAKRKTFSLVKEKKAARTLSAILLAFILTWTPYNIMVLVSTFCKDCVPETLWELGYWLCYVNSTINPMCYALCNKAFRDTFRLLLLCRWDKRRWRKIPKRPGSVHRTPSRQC
Sequence of D(2) dopamine receptor (Homo sapiens) (P14416 whole entry, looked up): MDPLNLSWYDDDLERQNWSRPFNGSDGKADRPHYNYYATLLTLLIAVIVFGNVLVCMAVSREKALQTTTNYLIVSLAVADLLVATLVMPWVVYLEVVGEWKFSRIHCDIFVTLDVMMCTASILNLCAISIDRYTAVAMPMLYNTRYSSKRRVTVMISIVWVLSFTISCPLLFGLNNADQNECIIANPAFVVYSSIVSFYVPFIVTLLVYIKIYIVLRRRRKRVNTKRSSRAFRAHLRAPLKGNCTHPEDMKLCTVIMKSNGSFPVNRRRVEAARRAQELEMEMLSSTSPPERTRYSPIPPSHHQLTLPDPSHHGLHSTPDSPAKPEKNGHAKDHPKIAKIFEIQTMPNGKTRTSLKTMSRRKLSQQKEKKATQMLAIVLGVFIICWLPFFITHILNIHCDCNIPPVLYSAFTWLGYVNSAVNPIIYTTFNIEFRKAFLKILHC
Sequence of 5-hydroxytryptamine receptor 2A (Homo sapiens) (P28223 whole entry, looked up): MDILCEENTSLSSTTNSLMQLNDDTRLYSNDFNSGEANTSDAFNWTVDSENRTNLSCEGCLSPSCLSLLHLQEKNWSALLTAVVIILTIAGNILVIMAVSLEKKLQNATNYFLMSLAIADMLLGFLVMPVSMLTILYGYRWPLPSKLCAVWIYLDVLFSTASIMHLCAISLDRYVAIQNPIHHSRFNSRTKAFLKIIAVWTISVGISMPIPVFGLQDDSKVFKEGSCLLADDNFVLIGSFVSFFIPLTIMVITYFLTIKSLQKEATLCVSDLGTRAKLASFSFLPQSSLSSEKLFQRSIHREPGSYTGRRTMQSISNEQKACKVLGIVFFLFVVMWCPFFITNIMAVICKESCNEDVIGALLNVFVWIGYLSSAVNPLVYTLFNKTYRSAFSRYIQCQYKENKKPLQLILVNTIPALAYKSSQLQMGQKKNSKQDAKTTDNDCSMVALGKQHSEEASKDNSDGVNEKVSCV

As for `CCCOC(=O)c1ccccc1C(=O)OCCC`, the Potency result in assay [1], in [2], in [3], in assay [4], in assay [5] and in assay [6] was “inactive” throughout. Moreover, the Potency entry in [7], in assay [8], in assay [9], in [10], in [11] and in assay [12] was “inactive” in each case. In addition, the Potency result in assay [13], in [14], in assay [15], in [16] and in [17] was “inactive” in each case.

Take `O=NN1CCOCC1`: the Potency entry in [1], in assay [2], in assay [3], in [4], in assay [5] and in assay [6] was “inactive” in each case. For the same compound, the Potency result in assay [7], in [8], in assay [9], in [10], in assay [18] and in assay [11] was “inactive” throughout. For the same compound, the Potency entry in assay [12], in assay [13], in [14], in [15], in assay [16] and in assay [17] was “inactive” each time.

For `CCCCCCCCCCCC#N`, the Potency entry in assay [1], in [2], in [3], in assay [4], in assay [5] and in assay [6] was “inactive” throughout. In addition, the Potency result in assay [7], in [8], in assay [10], in assay [11], in assay [12] and in [13] was “inactive” each time. Besides, the Potency result in [14], in assay [15] and in assay [17] was “inactive” in each case. Further, the Potency result in assay [19] was “inactive and 42.3 µM (active)”.

On to `C=CC(=O)OCC(C)C`, for which the Potency result in assay [1], in [2], in [3], in assay [4], in [5] and in assay [20] was “inactive” each time. The Potency entry in [19], in assay [7], in [8], in assay [9], in assay [10] and in [18] was “inactive” in each case. Moreover, the Potency entry in assay [11], in assay [12], in [13], in assay [14], in assay [15] and in [16] was “inactive” each time. Further, the Potency entry in assay [17] was “inactive”.

In the case of `c1ccc(Nc2ccc3ccccc3c2)cc1`, the Potency is 68.2 µM (active) in assay [1]; 12.1 µM (active) and 21.7 µM (active) in [2]. For the same compound, the Potency entry in assay [3], in assay [4], in assay [5], in assay [6], in [7] and in assay [8] was “inactive” throughout. Besides, the Potency result in assay [9], in assay [10], in assay [18], in assay [11], in assay [12] and in assay [14] was “inactive” throughout. Besides, the Potency result in assay [15] and in assay [17] was “inactive” each time.

Consider `Cc1ccc(-c2nc3ccc(C)cn3c2CC(=O)N(C)C)cc1`, for which the Potency entry in assay [1], in assay [2], in assay [3], in assay [4], in [5] and in assay [6] was “inactive” throughout. Further, the Potency result in assay [19], in assay [7], in assay [9], in [10], in assay [18] and in assay [11] was “inactive” in each case. For the same compound, the Potency entry in assay [12], in [13], in assay [14], in assay [15] and in [17] was “inactive” each time.

With `CCOP(=S)(OCC)Oc1nc(Cl)c(Cl)cc1Cl`, the Potency result in assay [1], in assay [3], in assay [4], in assay [5], in assay [6] and in assay [19] was “inactive” in each case. Further, the Potency result in [7], in assay [8], in assay [9], in [10], in assay [18] and in assay [11] was “inactive” throughout. In addition, the Potency entry in assay [12], in [15], in assay [16] and in assay [17] was “inactive” in each case. Besides, the Potency in assay [2] is 27.4 µM (active) and 61.1 µM (active).

For the compound `CNC(=O)Oc1cccc2ccccc12`, the Potency entry in [1], in assay [2], in [3], in [4], in assay [5] and in assay [6] was “inactive” each time. The Potency entry in assay [19], in assay [7], in assay [8], in assay [9], in [18] and in assay [11] was “inactive” in each case. The Potency entry in assay [12], in assay [13], in assay [14], in assay [15] and in assay [16] was “inactive” in each case.
